Compound activity from PubChem.
KDM4E inh: qHTS Assay for Inhibitors of Human Jumonji Domain Containing 2E (JMJD2E) | Lysine-specific demethylase 4E (Homo sapiens), B2RXH2 | JMJD2E catalytic domain, FDH-coupled NADH fluorescence (FDH is formaldehyde dehydrogenase) | Potency, µM (titrated, usually from 57.1 µM), hits mostly inhibitors | hit rate 1.6% among 230,000 | AID 2147, 2009; note: nearly all actives have a fitted effect of over 50% in size
HPGD block: qHTS Assay for Inhibitors of HPGD (15-Hydroxyprostaglandin Dehydrogenase). Potency, µM, usual class: inhibitors. AID 894, 2007. 15-hydroxyprostaglandin dehydrogenase [NAD(+)] (Homo sapiens), P15428. purified HPGD, NADH fluorescence kinetic, PGE2 substrate. hit rate 4.3% among 150,000
Target sequence (P15428 whole entry, looked up): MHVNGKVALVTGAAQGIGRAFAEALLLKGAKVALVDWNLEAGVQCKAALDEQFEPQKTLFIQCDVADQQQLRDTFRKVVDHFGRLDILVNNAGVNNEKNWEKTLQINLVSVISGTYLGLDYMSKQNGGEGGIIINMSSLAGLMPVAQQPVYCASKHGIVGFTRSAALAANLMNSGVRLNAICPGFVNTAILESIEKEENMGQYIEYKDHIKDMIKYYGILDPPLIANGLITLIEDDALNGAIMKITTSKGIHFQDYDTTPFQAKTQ
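20 nM HPGD preincubated 15 min at room temperature with compound in 50 mM Tris-HCl pH 8, 0.01% Tween 20. Started with 1 mM NAD+ and 30 uM prostaglandin E2; NADH fluorescence (360/450 nm) read 5 times over 30-s intervals, last minus first.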
HTT aggregate: qHTS Multiplex Assay to Identify Dual Action Probes in a Cell Model of Huntington: Aggregate Formation (GFP). hit rate 1.1% among 220,000. Potency, µM (series often up to 46.1 µM), actives largely listed as inhibitors. PC12 HttQ103-GFP aggregates, Acumen cytometry, 40 h; active = well fitted curve in the direction sought with a large enough effect; inconclusive = small, poorly fitted or top-dose-only effect, or another doubt; inactive = no such curve, though single readings can be large; an effect the other way counts as inactive or inconclusive; note: nearly all actives have a fitted effect of over 60% in size
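Aggregate formation scored by laser-scanning cytometer (488 excitation, 500–530 emission) in lysed PC12 cells expressing Q103-GFP after 100 nM tebufenozide induction; library tested in dose series, with ATPLite reagent added in the multiplex.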
HTT cytoprotect: qHTS Multiplex Assay to Identify Dual Action Probes in a Cell Model of Huntington: Cytoprotection (ATP) | AID 1471, 2008 | hit rate 0.14% among 230,000 | Potency, µM (doses to about 56.4 µM), usual class: activators | PC12 HTT-Q103 induced, cytoprotection, ATP luminescence, 40 h; active = well fitted curve in the direction sought with a large enough effect; inconclusive = small, poorly fitted or top-dose-only effect, or another doubt; inactive = no such curve, though single readings can be large; an effect the other way counts as inactive or inconclusive; note: nearly all actives have a fitted effect of over 45% in size
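Stable PC12 Q103-GFP cells in serum-supplemented, phenol red-free DMEM; induction by tebufenozide at 100 nM final; compound dose series; cell viability quantified luminescently from ATP.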
LMNA splice mod: qHTS Assay for Modulators of Lamin A Splicing; HeLa LMNA splicing GFP/RFP minigene ratio, 48 h; Potency, µM (doses to about 46.1 µM), most hits filed as inhibitors; hit rate 0.01% among 200,000; active = well fitted inhibition curve with a large enough effect in the signal ratio, with a control signal flat, not every such curve was filed as active; inconclusive = small, poorly fitted or top-dose-only effect, or effect the other way, or a change in a side signal; the % refers to the signal ratio
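Read-out is the ratio of GFP to DsRed2 object intensity, acquired by 488 nm laser-scanning cytometry on HeLa lamin A-EGFP minigene reporter cells. Compound incubation 48 hrs at 37 °C in Opti-MEM with 2% FBS; DMSO 0.5% final.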
ALDH1A1 inh: qHTS Assay for Inhibitors of Aldehyde Dehydrogenase 1 (ALDH1A1). Aldehyde dehydrogenase 1A1 (Homo sapiens), P00352. Purified ALDH1A1, NADH fluorescence, propionaldehyde substrate. Potency, µM (doses to about 75.3 µM), most hits filed as inhibitors. hit rate 7.3% among 220,000. AID 1030, 2008
Hits are given with their value; [ ] = dose if it differs, or a comment. This is a sample that favours compounds with a hit; in the whole collection about 9.2% have one here. Unless noted, calls come from the whole dose curve; as a rule, active = well fitted inhibition curve with a large enough effect (not every such curve was filed as active); inconclusive = small, poorly fitted or top-dose-only effect, or another doubt; inactive = no such curve, though single readings can be large or run the other way.

Screening O=C(Nc1cc(S(=O)(=O)N2CCCCC2)ccc1N1CCCCC1)C1CC1 returned KDM4E inh inactive, HTT aggregate inactive[9.22 µM] and HTT cytoprotect inactive[10 µM].
O=C(C1CCCN1S(=O)(=O)c1cccc2nsnc12)N1CCCCCC1 (stereo unspecified) was read as KDM4E inh inactive, HTT aggregate inactive[9.22 µM] and HTT cytoprotect inactive[10 µM].
For O=C(CSc1ncn[nH]1)NC12CC3CC(CC(C3)C1)C2 the results were KDM4E inh inactive, HPGD block inactive, HTT aggregate inactive, HTT cytoprotect inactive, LMNA splice mod inactive and ALDH1A1 inh inactive.
For COc1cccc(-c2nc(C(N)=O)c3c(n2)n(-c2ccc4c(c2)OCO4)c(=O)n3C)c1OC the results were LMNA splice mod inactive.
CCC(=O)N1CCN(c2ccc(NC(=O)c3cc4ccccc4o3)cc2Cl)CC1 was read as KDM4E inh inconclusive, HPGD block inactive, HTT aggregate inconclusive, HTT cytoprotect inactive[10 µM], LMNA splice mod inconclusive and ALDH1A1 inh inactive.
`COc1ccc(OC)c(NC=C2C(=O)OC(C)(C)OC2=O)c1` gave KDM4E inh inactive, HPGD block inactive, HTT aggregate inactive, HTT cytoprotect inactive, LMNA splice mod inactive and ALDH1A1 inh 0.18µM.
C[C@@]1(C(NC(=O)c2cccs2)c2ccc(-c3ccccc3)cc2)C[C@H]1C1CCCCC1 (stereo partly specified) was read as KDM4E inh inactive, HPGD block inactive, HTT cytoprotect inactive and ALDH1A1 inh inactive.
Cc1ccc(-n2cc(CN3CCN(c4ccccn4)CC3)c(-c3ccc(F)cc3)n2)cc1 was read as KDM4E inh inconclusive, HTT aggregate inactive, HTT cytoprotect inactive and ALDH1A1 inh inactive.
COc1cccc(S(=O)(=O)Nc2ccc(C(=O)NCc3ccco3)cc2)c1 was read as KDM4E inh inactive, HPGD block inconclusive, HTT aggregate inactive, HTT cytoprotect inactive[10 µM], LMNA splice mod inactive and ALDH1A1 inh 28µM.
CN(C)S(=O)(=O)c1cccc(NC(=O)COC(=O)CCOc2ccccc2)c1 was read as KDM4E inh inactive, HTT aggregate inactive, HTT cytoprotect inactive and ALDH1A1 inh inactive.
`CCCCSc1nc2c(c(=O)[nH]1)CCC2` gave KDM4E inh inactive, HPGD block 28µM, HTT aggregate inactive, HTT cytoprotect inactive, LMNA splice mod inactive and ALDH1A1 inh inactive.
`Cc1c(Cl)sn(-c2ccc(Cl)cc2)c1=O` gave KDM4E inh inactive, HTT aggregate inactive[9.22 µM], HTT cytoprotect inactive and ALDH1A1 inh 1.8µM.
C/C(C/C(C)=C1/SC(=S)NC1=O)=C1\SC(=S)NC1=O was read as KDM4E inh inactive, HTT aggregate inactive, HTT cytoprotect inconclusive and ALDH1A1 inh inconclusive.
For c1ccc(-c2nc(-c3ccco3)cs2)nc1 the results were KDM4E inh inconclusive, HPGD block inactive, HTT aggregate inactive, HTT cytoprotect inactive, LMNA splice mod inactive and ALDH1A1 inh inconclusive.
For O=C(N/C(=C/c1cn(-c2ccccc2)nc1-c1ccccc1)C(=O)N1CCOCC1)c1ccccc1 the results were KDM4E inh inactive, HPGD block inactive, HTT aggregate inactive, HTT cytoprotect inactive[10 µM], LMNA splice mod inactive and ALDH1A1 inh inconclusive.
COc1ccc(COC(=O)c2ccc(N3CCCC3=O)cc2)cc1F was read as KDM4E inh inactive, HPGD block 14µM, HTT aggregate inactive, HTT cytoprotect inactive, LMNA splice mod inconclusive and ALDH1A1 inh inactive.
`Cc1cc(C)nc(-n2nc(C)cc2NC(=O)CN2CCc3ccccc3C2)n1` gave KDM4E inh inactive, HPGD block inactive, HTT aggregate inconclusive, HTT cytoprotect inactive[10 µM], LMNA splice mod inconclusive and ALDH1A1 inh 25µM.
Screening CC1=C(C)C(=O)C(CCCCC#CCCCC#CCO)=C(C)C1=O returned KDM4E inh inconclusive, HPGD block inconclusive, HTT aggregate inactive, HTT cytoprotect inactive, LMNA splice mod inconclusive and ALDH1A1 inh 14µM.
